# According to the supplement of paper PMC8728848:
# About 410 targets per protein were measured; listed, in parts, are those with the strongest signals and a random draw of the rest.
# Key:
# Experiment in all cases: glycan array binding signal (z-score within array); higher = stronger binding
# Conditions in all cases: glycan notation: IUPAC condensed, linker removed
# [1] = target: Fuc(a1-2)Gal
# In short: (§1)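 Columns mapping to the same glycan were averaged after glycan names were converted to IUPAC-condensed notation. The data come from 3228 arrays in the Consortium for Functional Glycomics database, limited to those with an available protein sequence. Binding is reported as a within-array Z-score averaged across arrays of one protein sequence and across linkers.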
# [2] = target: Fuc(a1-2)Gal(b1-3)GlcNAc(b1-3)Gal(b1-4)Glc
# In short: as §1
# [3] = target: Fuc(a1-2)Gal6S(b1-4)GlcNAc
# In short: as §1
# [4] = target: Fuc(a1-3)[Gal(b1-4)]GlcNAc(b1-2)Man(a1-3)[Fuc(a1-3)[Gal(b1-4)]GlcNAc(b1-2)Man(a1-6)]Man(b1-4)GlcNAc(b1-4)GlcNAc
# In short: as §1
# [5] = target: Fuc(a1-3)[Gal(b1-4)]GlcNAc(b1-2)Man(a1-6)[Gal(b1-4)GlcNAc(b1-2)Man(a1-3)]Man(b1-4)GlcNAc(b1-4)GlcNAc
# In short: as §1
# [6] = target: Fuc(a1-3)[GalNAc(b1-4)]GlcNAc
# In short: as §1
# [7] = target: Fuc(b1-3)GlcNAc
# In short: as §1
# [8] = target: Gal(a1-3)GalNAc
# In short: as §1
# [9] = target: Gal(b1-3)GlcNAc(b1-3)Gal(b1-4)Glc
# In short: as §1
# [10] = target: Gal(b1-3)GlcNAc(b1-3)Gal(b1-4)GlcNAc
# In short: as §1
# [11] = target: Gal(b1-3)[Neu5Ac(a2-6)]GlcNAc(b1-6)Gal(b1-4)Glc
# In short: as §1
# [12] = target: Gal(b1-4)GlcNAc(b1-3)[Gal(b1-4)GlcNAc(b1-6)]GalNAc
# In short: as §1
# [13] = target: Gal(b1-4)GlcNAc(b1-6)GalNAc
# In short: as §1
# [14] = target: Gal(b1-4)GlcNAc(b1-6)[Gal(b1-3)]GalNAc
# In short: as §1
# [15] = target: Gal6S(b1-4)Glc6S
# In short: as §1
# [16] = target: Gal6S(b1-4)GlcNAc6S
# In short: as §1
# [17] = target: GlcNAc(a1-6)Gal(b1-4)GlcNAc
# In short: as §1
# [18] = target: GlcNAc(b1-3)[GlcNAc(b1-6)]GlcNAc(b1-4)GlcNAc
# In short: as §1
# [19] = target: Man(a1-2)Man(a1-2)Man(a1-3)[Man(a1-2)Man(a1-3)[Man(a1-2)Man(a1-6)]Man(a1-6)]Man(b1-4)GlcNAc(b1-4)GlcNAc
# In short: as §1
# [20] = target: Man(a1-2)Man(a1-2)Man(a1-6)[Man(a1-3)]Man
# In short: as §1
# [21] = target: Man(a1-2)Man(a1-3)[Man(a1-2)Man(a1-6)]Man
# In short: as §1
# [22] = target: Man(a1-2)Man(a1-3)[Man(a1-3)[Man(a1-6)]Man(a1-6)]Man(b1-4)GlcNAc(b1-4)GlcNAc
# In short: as §1
# [23] = target: Neu5Ac(a2-3)Gal(b1-3)GalNAc(b1-4)[Neu5Ac(a2-3)]Gal(b1-4)Glc
# In short: as §1
# [24] = target: Neu5Ac(a2-3)Gal(b1-3)GlcNAc
# In short: as §1
# [25] = target: Neu5Ac(a2-3)Gal(b1-4)GlcNAc
# In short: as §1
# [26] = target: Neu5Ac(a2-8)Neu5Ac(a2-8)Neu5Ac(a2-3)[GalNAc(b1-4)]Gal(b1-4)Glc
# In short: as §1
# [27] = target: Fuc(a1-2)Gal(b1-4)GlcNAc(b1-3)Gal(b1-4)GlcNAc
# In short: as §1
# [28] = target: Fuc(a1-2)Gal(b1-4)GlcNAc6S
# In short: as §1
# [29] = target: Fuc(a1-2)GlcNAc
# In short: as §1
# [30] = target: Fuc(a1-2)[Gal(a1-3)]Gal(b1-4)[Fuc(a1-3)]GlcNAc
# In short: as §1
# [31] = target: Fuc(a1-2)[GalNAc(a1-3)]Gal(b1-4)[Fuc(a1-3)]GlcNAc
# In short: as §1
# [32] = target: Fuc(a1-3)[Gal3S(b1-4)]GlcNAc6S
# In short: as §1
# [33] = target: Gal(a1-4)Gal(b1-4)Gal
# In short: as §1
# [34] = target: Gal(b1-3)Gal
# In short: as §1
# [35] = target: Gal(b1-3)GalNAc(b1-3)Gal(b1-4)GlcNAc
# In short: as §1
# [36] = target: Gal(b1-3)[Neu5Ac(b2-6)]GlcNAc
# In short: as §1
# [37] = target: Gal(b1-4)Glc
# In short: as §1
# [38] = target: Gal(b1-4)Glc6S
# In short: as §1
# [39] = target: Gal3S(b1-4)GlcNAc6S
# In short: as §1
# [40] = target: Gal3S6S(b1-4)GlcNAc
# In short: as §1
# [41] = target: Gal3S6S(b1-4)GlcNAc6S
# In short: as §1
# [42] = target: GalNAc(a1-3)Gal
# In short: as §1
# [43] = target: Glc(b1-6)Glc
# In short: as §1
# [44] = target: Man(a1-2)Man(a1-3)Man
# In short: as §1
# [45] = target: Neu5Ac(a2-3)Gal(b1-3)[Fuc(a1-4)]GlcNAc(b1-3)Gal(b1-4)[Fuc(a1-3)]GlcNAc
# In short: as §1
# [46] = target: Neu5Ac(a2-3)Gal(b1-4)GlcNAc6S
# In short: as §1
# [47] = target: Neu5Ac(a2-3)Gal(b1-4)[Fuc(a1-3)]GlcNAc(b1-3)Gal(b1-4)[Fuc(a1-3)]GlcNAc(b1-3)Gal(b1-4)[Fuc(a1-3)]GlcNAc
# In short: as §1
# [48] = target: Neu5Ac(a2-6)Gal(b1-4)Glc
# In short: as §1
# [49] = target: Neu5Ac(b2-6)Gal(b1-4)GlcNAc
# In short: as §1
# [50] = target: Fuc(a1-2)Gal(b1-3)GalNAc(b1-3)Gal
# In short: as §1
# [51] = target: Fuc(a1-2)[GalNAc(a1-3)]Gal(b1-3)GlcNAc
# In short: as §1
# [52] = target: Fuc(a1-3)[Gal(b1-4)]GlcNAc(b1-4)Gal(b1-4)[Fuc(a1-3)]GlcNAc(b1-4)Gal(b1-4)[Fuc(a1-3)]GlcNAc
# In short: as §1
# [53] = target: Fuc(a1-4)GlcNAc
# In short: as §1
# [54] = target: Gal(b1-3)GalNAc(b1-3)Gal(a1-4)Gal(b1-4)Glc
# In short: as §1
# [55] = target: Gal(b1-4)GlcNAc(b1-3)Gal(b1-4)GlcNAc
# In short: as §1
# [56] = target: Neu5Ac(a2-3)Gal(b1-3)[Neu5Ac(a2-6)]GalNAc
# In short: as §1
# [57] = target: Neu5Ac(a2-6)Gal(b1-4)GlcNAc(b1-3)Gal(b1-4)GlcNAc
# In short: as §1
# [58] = target: Neu5Ac(b1-6)GalNAc
# In short: as §1
# [59] = target: Neu5Gc(a2-3)Gal(b1-4)[Fuc(a1-3)]GlcNAc
# In short: as §1
binder,measurement,setting,value
"NcCVNHO (Neurospora crassa), Q7S6U4 (protein) MSFHVTAEDARIEVRDNRTILFARLRREDGEWNDASYELDQIIGNNDGHFQWGGQNFTETAEDIRFHPKEGAAEQPILRARLRDCNGEFHDRDVNLTEIVENVNGEFQAKF",glycan array binding signal (z-score),[1],-0.209
same,glycan array binding signal (z-score),[2],5.47
same,glycan array binding signal (z-score),[3],-0.185
same,glycan array binding signal (z-score),[4],-0.194
same,glycan array binding signal (z-score),[5],-0.185
same,glycan array binding signal (z-score),[6],-0.254
same,glycan array binding signal (z-score),[7],-0.209
same,glycan array binding signal (z-score),[8],-0.225
same,glycan array binding signal (z-score),[9],4.71
same,glycan array binding signal (z-score),[10],-0.264
same,glycan array binding signal (z-score),[11],4.11
same,glycan array binding signal (z-score),[12],-0.246
same,glycan array binding signal (z-score),[13],-0.228
same,glycan array binding signal (z-score),[14],-0.196
same,glycan array binding signal (z-score),[15],-0.209
same,glycan array binding signal (z-score),[16],-0.172
same,glycan array binding signal (z-score),[17],-0.245
same,glycan array binding signal (z-score),[18],-0.297
same,glycan array binding signal (z-score),[19],8.87
same,glycan array binding signal (z-score),[20],4.66
same,glycan array binding signal (z-score),[21],4.86
same,glycan array binding signal (z-score),[22],0.23
same,glycan array binding signal (z-score),[23],-0.244
same,glycan array binding signal (z-score),[24],-0.217
same,glycan array binding signal (z-score),[25],-0.24
same,glycan array binding signal (z-score),[26],-0.24
"FBG3 (Homo sapiens), Q9H4M3 (protein) MAVGNINELPENILLELFTHVPARQLLLNCRLVCSLWRDLIDLVTLWKRKCLREGFITEDWDQPVADWKIFYFLRSLHRNLLHNPCAEEGFEFWSLDVNGGDEWKVEDLSRDQRKEFPNDQVKKYFVTSYYTCLKSQVVDLKAEGYWEELMDTTRPDIEVKDWFAARPDCGSKYQLCVQLLSSAHAPLGTFQPDPATIQQKSDAKWREVSHTFSNYPPGVRYIWFQHGGVDTHYWAGWYGPRVTNSSITIGPPLP",glycan array binding signal (z-score),[1],0.149
same,glycan array binding signal (z-score),[27],-0.582
same,glycan array binding signal (z-score),[28],0.121
same,glycan array binding signal (z-score),[29],-0.096
same,glycan array binding signal (z-score),[30],0.034
same,glycan array binding signal (z-score),[31],0.422
same,glycan array binding signal (z-score),[32],1.94
same,glycan array binding signal (z-score),[33],-0.387
same,glycan array binding signal (z-score),[34],-0.052
same,glycan array binding signal (z-score),[35],-0.569
same,glycan array binding signal (z-score),[36],-0.544
same,glycan array binding signal (z-score),[37],0.009
same,glycan array binding signal (z-score),[38],0.065
same,glycan array binding signal (z-score),[14],-0.478
same,glycan array binding signal (z-score),[39],2.99
same,glycan array binding signal (z-score),[40],1.73
same,glycan array binding signal (z-score),[41],7.93
same,glycan array binding signal (z-score),[42],-0.033
same,glycan array binding signal (z-score),[43],1.71
same,glycan array binding signal (z-score),[44],-0.171
same,glycan array binding signal (z-score),[45],0.235
same,glycan array binding signal (z-score),[46],-0.064
same,glycan array binding signal (z-score),[47],-0.514
same,glycan array binding signal (z-score),[48],-0.34
same,glycan array binding signal (z-score),[26],0.271
same,glycan array binding signal (z-score),[49],-0.75
"Siglec-H (Mus musculus), Q4QQK7 (protein) MLLSRLLPLLWVLKWASGNCFILPREVIGTYPSLTLELQSVTVQEGLCVLVPCHLIEYPMNRWSDAAFGYWFHEGENTHPDSLVATNKPYQLVQKEMQSRFHFSGDCSLDIRDAQKGDNGSYFFRLEKGGKTWNFCEERISVHVTDLTHSPNISIPQTLELGRPTNVMCSVPWACERGTPPIFSWMSAALISLGPTTTLSSVLTLTPRLQDHGTNLTCQVTFPGAGVTVQKTIQLNVTYNSQNSTAHVSGRVGPGKPRPLADVVQVAMGEAAIKFLLLGICFFFLSKRSHTKRVERPATHMDQAHAVMD",glycan array binding signal (z-score),[1],-0.112
same,glycan array binding signal (z-score),[50],2.48
same,glycan array binding signal (z-score),[2],2.46
same,glycan array binding signal (z-score),[51],-0.271
same,glycan array binding signal (z-score),[52],-0.236
same,glycan array binding signal (z-score),[53],-0.188
same,glycan array binding signal (z-score),[54],-0.31
same,glycan array binding signal (z-score),[55],-0.348
same,glycan array binding signal (z-score),[12],6.24
same,glycan array binding signal (z-score),[39],-0.224
same,glycan array binding signal (z-score),[56],2.4
same,glycan array binding signal (z-score),[57],1.02
same,glycan array binding signal (z-score),[58],0.697
same,glycan array binding signal (z-score),[59],-0.29
